Each structure is given as a SMILES string. Compounds without any hit were thinned out: in the full panel of roughly 83,000, 20% have a hit.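 Compound tested at a single concentration for 48 hours in 96-well plates; a percent growth value below 10 was scored as active.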 Active and inactive are the calls of the source.

In this experiment the test system is CAKI-1 renal. Description: NCI-60 one-dose screen, 48 h (100 = growth as untreated, 0 = no growth, -100 = all killed). The note with it: 10 µM unless noted.
With `Cn1cc(-c2csc(-c3ccc(Cl)cc3)n2)c2cccnc21`, the growth was -29.3% [100 µM] (active). As for `COc1cc(-c2nc(SCCC(C)C)nc(Nc3ccccc3Cl)c2C#N)cc(OC)c1OC`, the figure is 78.9% (inactive).

Consider `CCn1c(=S)[nH]c2c(=O)n(C)c(=O)n(C)c21`, for which the growth was 102% (inactive). With `c1ccc(CNc2c3ccccc3nc3ccccc23)cc1`, the growth was 33.1% (inactive). For the compound `COCCn1c(-c2csc(-c3cn(C)c4ccc(OC)cc34)n2)cc2cccnc21`, the growth is 74.8% (inactive).

Take `CCOC(=O)CSc1ncnc2c1c(-c1ccccc1)c(-c1ccccc1)n2-c1ccc(C)cc1`: the growth was 75.6% (inactive). In the case of `COc1cc2oc(-c3cccc(NC(=O)c4cccc(Br)c4)c3)cc(=O)c2c(OC)c1OC` it was 51.4% (inactive); in that of `Cc1ccc(Cl)cc1Nc1nc(C(F)(F)F)ccc1C(=O)N/N=C/c1cccnc1`, 14.3% (inactive). In the case of `Cn1c(=O)c2c(nc(NC3=NS(=O)(=O)c4ccccc43)n2CC(=O)N2CCc3ccccc32)n(C)c1=O` it was 92.7% (inactive). In the case of `Cc1cccc(Cl)c1NC(=O)c1ccc2nc(NC(=O)NCCN(C)C)sc2c1` it was 95.1% (inactive). Regarding `CCOC(=O)c1c(C)nc2c(c1N)CC(=O)N2Cc1cc(F)cc(Cl)c1`, the growth is 75.8% (inactive). As for `COC(C(=O)[C@@H](O)[C@@H](C)O)[C@@H]1Cc2cc3cc(O[C@H]4C[C@@H](O[C@H]5C[C@@H](O)[C@H](O)C(C)O5)[C@H](O)C(C)O4)cc(O)c3c(O)c2C(=O)[C@H]1O[C@H]1C[C@@H](O[C@H]2C[C@@H](O[C@H]3C[C@@H](OC)[C@H](O)C(C)O3)[C@@H](O)C(C)O2)[C@H](O)C(C)O1` (stereo not given in full), the figure is 73.5% (inactive); as for `CN([O-])c1nc(N(C)[O-])nc(N2CCOCC2)n1.CN([O-])c1nc(N(C)[OH2+])nc(N2CCOCC2)n1.[Fe+3]`, 85.8% [100 µM] (inactive). In the case of `CCOP(=O)(OCC)c1nc(-c2ccccc2)oc1NCc1cccnc1` it was 97.3% (inactive). As for `CCn1c(SCC(=O)c2ccc(Br)cc2)nnc1-c1ccncc1`, the figure is 95.6% (inactive); as for `CCCCNc1ccc(C#N)c(OCCN(CC)CC)c1`, 98.6% (inactive).

Regarding `N#Cc1c(-c2ccc(Cl)cc2)nc(NN=Cc2cccc(O)c2)nc1N1CCOCC1`, the growth was 60.5% (inactive). In the case of `CS(=O)(=O)Nc1cc(-c2ccc3ncnc(Nc4c(Cl)ccc5c4OCO5)c3c2)cnc1Cl` it was -30.4% (active); in that of `Fc1cccc(CNc2c3ccccc3nc3ccccc23)c1F`, 45.7% (inactive); in that of `COC(=O)CNC(=O)[C@H](Cc1ccccc1)NCc1ccncc1`, 99.1% (inactive). For `O=C(NCCCN1CCOCC1)c1cccc(N2C(=O)/C(=C/c3ccc(F)cc3)SC2=S)c1`, the growth was 81.2% (inactive). Consider `O=[N+]([O-])/C(=C/C=C/c1ccccc1)c1ccccc1`, for which the growth is 51.2% (inactive).

In the case of `Cn1cc(-c2csc(-c3c[nH]c4ccc(Br)cc34)n2)c2cnccc21`, the growth is -97% (active).

For the compound `C=C(C)[C@@H]1CC[C@]2(C(=O)N3CCN(C)CC3)CC[C@]3(C)[C@H](CC[C@@H]4[C@@]5(C)CC(=C/c6ccncc6)/C(=N/O)C(C)(C)[C@@H]5CC[C@]43C)[C@@H]12`, the growth was 63.8% (inactive). `COc1cc(N2C(=O)[C@H](O)C2c2ccc(SC)cc2)cc(OC)c1OC` (stereo not given in full): the growth was 23.6% (inactive). As for `CCCCC(=O)c1ccco1`, the figure is 90.2% (inactive). In the case of `C=C(C)[C@@H]1CC[C@]2(C)[C@H](CC=C3[C@@H]4[C@H](C)[C@@H](C)CC[C@]4(CO)CC[C@]32C)[C@@]1(C)CCCN` it was 22.4% (inactive).

For `COc1ccc2[nH]cc(-c3nc(-c4c[nH]c5ccncc45)cs3)c2c1`, the growth was 9.06% (active). As to `Oc1ccc(CN2CCC(N3CCCCC3)CC2)c2cccnc12`, the growth was 44% (inactive).

Consider `CC(C)(C)c1cc(-c2nc3ccc(N4CCN(S(C)(=O)=O)CC4)cc3[nH]2)cc(C(C)(C)C)c1O`, for which the growth is 75.5% (inactive). For `COc1ccc2c(c1)c(-c1noc(C(=O)c3cn(C)c4ccc(Br)cc34)n1)cn2C`, the growth is 94.2% (inactive). In the case of `C[C@H](NC(=O)[C@@H](C)N)[C@H](Oc1ccc2c(cnn2-c2ccc(F)cc2)c1)c1ccc2c(c1)OCCO2`, the growth is 20.4% (inactive). Turning to `C=C(C)[C@@H]1CC[C@]2(C(=O)O)CC[C@]3(C)[C@H](CC[C@@H]4[C@@]5(C)C[C@@H](Cc6cn(CCO[C@@H]7O[C@H](COC(C)=O)[C@H](OC(C)=O)[C@H](OC(C)=O)[C@H]7OC(C)=O)nn6)[C@H](O)C(C)(C)[C@@H]5CC[C@]43C)[C@@H]12`, the growth is 73.2% (inactive).

Turning to `CCN(CC)CCOc1ccc(-c2c(-c3ccccc3)c(=O)oc3ccccc23)cc1`, the growth was 97.5% (inactive). Turning to `COc1ccc2c(O)c(/C=C3\N=Nc4ccccc43)oc2c1C[C@@H]1CCNC[C@H]1F`, the growth is 64.8% (inactive). In the case of `COc1cc(OC)cc(C2=C3CC[C@@H]4[C@H](CC[C@]5(C)C(=O)CC[C@@H]45)C3=CC3C(O)c4cccnc4N4C(=O)COC234)c1` (stereo not given in full) it was 86.6% (inactive); in that of `CC(=O)N1N=C(c2ccc(Nc3nc(Nc4ccc(Cl)cc4)nc(Nc4ccc(Cl)cc4)n3)cc2)CC1c1ccco1` (stereo not given), 86.8% (inactive). As for `CCS/C(Nc1ccccc1)=C(\C#N)C(=O)N/N=C/c1ccc(Cl)cc1Cl`, the figure is 31.5% (inactive). In the case of `CCOC(=O)C(=Cc1cccc(Cl)c1)C(=O)OCC` it was 61.5% (inactive); in that of `CN[C@]12CC3(C=CC(=O)C=C3)O[C@@]1(Cc1ccc(OC)cc1)N(C)C(=O)N2`, 16% (inactive).

The values are drawn from PubChem BioAssay (NCI).
